Data: PubChem BioAssay AID1030 (National Center for Advancing Translational Sciences (NCATS), 2008)
Several values for one entry are separate records, joined by “and”; a condition that tells them apart may be missing. Equal entries are not always repeated. Hit rate of the full screen: of about 220,000 compounds, about 16,000 (7.3%) were called active. Entries that show only a call come without a potency. Roughly 25% stayed inconclusive and do not appear here. The full list was thinned out, with actives kept by preference. Values without a mark were called inactive. Calls come from the whole dose curve; as a rule, active = well fitted inhibition curve with a large enough effect (not every such curve was filed as active); inconclusive = small, poorly fitted or top-dose-only effect, or another doubt; inactive = no such curve, though single readings can be large or run the other way.

Target: Aldehyde dehydrogenase 1A1 (Homo sapiens) (UniProt P00352)
Experiment: qHTS Assay for Inhibitors of Aldehyde Dehydrogenase 1 (ALDH1A1)
Details: Purified ALDH1A1, NADH fluorescence, propionaldehyde substrate; series mostly up to 75.3 µM
Potency is the fitted concentration of half-maximal effect.

Chain of Aldehyde dehydrogenase 1A1 (Homo sapiens) (P00352 whole entry, looked up): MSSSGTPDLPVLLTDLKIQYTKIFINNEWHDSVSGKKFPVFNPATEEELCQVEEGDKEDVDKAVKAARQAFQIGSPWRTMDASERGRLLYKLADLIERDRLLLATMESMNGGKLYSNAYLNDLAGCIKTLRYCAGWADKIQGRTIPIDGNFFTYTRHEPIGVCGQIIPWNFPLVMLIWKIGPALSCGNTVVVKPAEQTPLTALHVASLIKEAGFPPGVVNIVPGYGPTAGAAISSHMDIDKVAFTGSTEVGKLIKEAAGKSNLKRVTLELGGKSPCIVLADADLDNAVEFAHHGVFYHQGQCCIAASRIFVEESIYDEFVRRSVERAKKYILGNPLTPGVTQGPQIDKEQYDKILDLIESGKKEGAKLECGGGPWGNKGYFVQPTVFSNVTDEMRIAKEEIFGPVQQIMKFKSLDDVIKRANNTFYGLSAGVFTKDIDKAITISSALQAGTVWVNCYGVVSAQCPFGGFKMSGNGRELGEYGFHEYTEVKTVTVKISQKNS

Row | Compound | Potency | activity, negative = inhibition
1 | CC(/C=N/NC(=O)c1cc(-c2ccc3ccccc3c2)n[nH]1)=C\c1ccco1 | inactive | 
2 | Oc1ccc(N2CCN(C(=S)NCc3ccccc3)CC2)cc1 | 20 µM (active) | 
3 | CC(C)C(=O)Nc1cccc(NC(=O)c2ccc([N+](=O)[O-])cc2Cl)c1 | inactive | 
4 | CCCn1nc(C(=O)N2CCCc3ccccc32)c2ccccc2c1=O | inactive | 
5 | CCOP(=O)(OCC)C(Nc1ccc([N+](=O)[O-])cc1)c1ccc(Cl)cc1 (stereo not given) | inactive | 
6 | O=C(c1ccc(Cl)c([N+](=O)[O-])c1)N1CCN(c2ccccc2)CC1 | inactive | 
7 | O=C(CSc1nnnn1-c1ccc(O)cc1)N1N=C(c2ccc3ccccc3c2)CC1c1ccccc1 (stereo not given) | inactive | 
8 | CCOC(=O)c1ccc[n+](CC(=O)Nc2ccccc2OC(F)F)c1 | inactive | 
9 | O=C(COc1ccc(/C=N/NS(=O)(=O)c2ccccc2)cc1)NCCc1ccccc1 | 12.6 µM (active) | 
10 | CCOC(=O)C1(Cc2cccc(OC)c2)CCN(C(C)CC(C)(C)O)CC1 (stereo not given) | 3.55 µM (active) | 
11 | CNC(=S)N1CCC(NC(=O)C(Cc2ccc(F)cc2)NC(C)=O)CC1 (stereo not given) | inactive | 
12 | O=C(CCNC(=O)Cn1ccc2ccccc2c1=O)NCCC1=CCCCC1 | inactive | 
13 | O=C(CC1SCCNC1=O)Nc1ccc(Cl)c(Cl)c1 (stereo not given) | inactive | 
14 | O=C(C1CC1)N1N=C2CCCCC2C1(O)C(F)(F)F (stereo not given) | inactive | 
15 | Clc1ncn(CCOc2ccccc2)c1Cl | inactive | 
16 | COc1ccc([C@H]2[C@H](C(C)=O)N3N=Cc4ccccc4C3C23C(=O)OC(C)(C)OC3=O)cc1 (stereo not given in full) | 10 µM (active) | 
17 | O=C(NCCOCc1ccc(Cl)cc1)c1ncn[nH]1 | inactive | 
18 | C#Cc1ccc([C@@H]2C=C(C(=O)O)O[C@H](OCCCCO)C2)cc1 | inactive | 
19 | Fc1ccccc1N=C1Nc2cccc3cccc1c23 | inactive | 
20 | O=[N+]([O-])c1cc([N+](=O)[O-])c2cccnc2c1O | 25.1 µM (active) | 
21 | COc1ccc(CC(NC(C)=O)C(=O)NC2CCN(C(=O)C3CC3)CC2)cc1OC (stereo not given) | inactive | 
22 | COC(=O)c1sccc1NC(=O)c1csc2c1CCCC2 | 22.4 µM (active) | 

Row | Compound | Potency | activity, negative = inhibition
23 | CCNc1nc(-c2cc3ccccc3o2)cs1 | inactive | 
24 | CS(=O)(=O)N(CC(=O)NC1CCCC1)Cc1ccc(F)cc1 | inactive | 
25 | CCOC(=O)/C(C#N)=C/c1ccc(N2CCN(Cc3ccccc3)CC2)cc1 | inactive | 
26 | Cc1cc(C)n(-c2nc(SCC(=O)N3CCCC3)c3c4c(sc3n2)CCCC4)n1 | 14.1 µM (active) | 
27 | CCCSC1=C(C#N)C(c2ccccc2C)C(C(=O)OC)C(=O)N1 (stereo not given) | inactive | 
28 | CCOC(=O)c1cccc(NC(=O)CCOc2ccccc2)c1 | inactive | 
29 | Cc1ccccc1C(=O)OC1OC(=O)C(Cl)=C1Nc1ccccc1 (stereo not given) | inactive | 
30 | CCc1cccc2c(=O)c(C(=O)NCCCOC)c[nH]c12 | 2 µM (active) | 
31 | CCc1ccccc1NC(=O)Cc1cn(C)c2ccccc12 | inactive | 
32 | C=C(C)CNC(=S)Nc1ccc(S(=O)(=O)Nc2cnc3ccccc3n2)cc1 | inactive | 
33 | Cc1ccc(SC(CC(=O)c2ccc(C(C)(C)C)cc2)C(=O)O)cc1 (stereo not given) | 0.199 µM (active) | 
34 | CC(C)CN1CCNC(=O)C1CC(=O)N(C)CC1CCOCC1 (stereo not given) | inactive | 
35 | Cc1ccc(C2NC(=S)NC3=C2N2CCC3CC2)cc1 (stereo not given) | 8.91 µM (active) | 
36 | CC(=O)NCCC(=O)Nc1nc(C)c(Cc2ccc3c(c2)OCO3)s1 | inactive | 
37 | O=C(N/N=C/c1coc2ccccc2c1=O)c1cc2ccccc2o1 | 10 µM (active) | 
38 | O=c1oc(-c2ccco2)nc2sc3c(c12)CCCCC3 | inactive | 
39 | CC(C)Cc1nc(Cl)c(C#N)c2c1CCC2 | inactive | 
40 | C=CCOc1nc2c(c(=O)n(C)c(=O)n2C)n1Cc1ccc(Cl)cc1Cl | inactive | 
41 | COC(=O)C1=C(C)NC(=O)/C1=C/c1ccc(CNS(=O)(=O)c2ccc(C)cc2)o1 | inactive | 
42 | O=C(NCC(O)c1ccc([N+](=O)[O-])cc1)C1CCCCC1 (stereo not given) | inactive | 
43 | O=C(c1csnn1)N1CCC[C@@]2(CCN(Cc3nccs3)C2)C1 | inactive | 
44 | COc1cccc2cc(S(=O)(=O)c3ccc(C)cc3)/c(=N/NS(=O)(=O)c3ccc(C)cc3)oc12 | inactive | 

Row | Compound | Potency | activity, negative = inhibition
45 | CCOC(=O)CNC(=O)c1nn(-c2cccc(OC)c2)c(=O)c2ccccc12 | inactive | 
46 | COc1ccc(C2C(C(=O)N3CCN(c4ccc(OC)cc4)CC3)c3ccccc3C(=O)N2C)cc1 (stereo not given) | inactive | 
47 | CCOC(=O)C1(Cc2cccc(OC)c2)CCN(Cc2csc(C(C)=O)c2)CC1 | inactive | 
48 | O=C(NNC(=S)NC1CCCCC1)c1ccccc1Cl | inactive | 
49 | CCOc1ccc(/C=N/Nc2nncc(-c3ccccc3)n2)cc1OC | inactive | 
50 | O=C(O)COc1c(Cl)cc(Cl)c2cccnc12 |  | -8.71% [at 13.5 µM]
51 | COC(=O)[C@H](Cc1ccccc1)NC(=O)[C@@H]1C[C@H]1[C@@H](NC(=O)OCc1ccccc1)c1ccccc1 | inactive | 
52 | COc1cccc(OC)c1C(=O)Nc1ccc(Cc2ccncc2)cc1 | inactive | 
53 | COc1ccc(/C(O)=C2/C(=O)C(=O)N(CCCN(C)C)C2c2ccccc2)cc1OC (stereo not given) | inactive | 
54 | O=c1c2ccccc2nc(CSc2nnnn2-c2ccccc2)n1-c1ccccc1 | inactive | 
55 | O=C(COc1ccc([N+](=O)[O-])cc1Cl)Nn1cnnc1 | inactive | 
56 | O=C1CSC(c2cccc(F)c2)N1c1ccc(O)cc1 (stereo not given) | inactive | 
57 | COc1ccc(CN2CCCC(C(=O)c3ccc(Cl)cc3)C2)cc1Cn1cncn1 (stereo not given) | inactive | 
58 | Cc1nc2cnc(Nc3ccccc3)nc2n(Cc2ccc(F)cc2)c1=O | inactive | 
59 | CCN(CCn1cccn1)Cc1nc(-c2ccc(C(=O)OC)cc2)no1 | inactive | 
60 | CCCN1CCN(CCCNC(=O)CN2C(=O)COc3ccccc32)CC1 | inactive | 
61 | Cc1cccc(N2C(=O)SC(SC(=Nc3ccccc3)Nc3ccccc3)C2=O)c1 (stereo not given) | 15.8 µM (active) | 
62 | COc1cc(C2CC(=O)c3cnc(NC(C)=O)nc3C2)cc(OC)c1OC (stereo not given) | inactive | 
63 | CN=C1C=C/C(=N/N=c2\ccn(O)cc2C)C=C1C | inactive | 
64 | COc1ccc(C(=O)Nc2ccc(CN3CCOCC3)cc2)cc1 | inactive | 
65 | CC(=O)Oc1ccccc1C1=NN(C(C)=O)C(c2ccccc2)C1 (stereo not given) | inactive | 
66 | CCCCN1CCNC1=S | inactive | 

Row | Compound | Potency | activity, negative = inhibition
67 | CCOC(=O)NC(=O)C(=CNc1cccc(OC)c1)C(=O)NC(=O)OCC | inactive | 
68 | CCc1ccc(NC(=O)Nc2ccncc2)cc1 | inactive | 
69 | CCCCCCCC/C=C\CCCCCCCC(=O)NCC(=O)O | inactive | 
70 | Cc1ccc(C)c(NC(CC(=O)c2ccccc2)C(=O)OCC(=O)c2cccs2)c1 (stereo not given) | 7.08 µM (active) | 
71 | COc1cc(C)c(S(=O)(=O)N2CCOCC2)c(C)c1C | inactive | 
72 | COc1cc(OC)c(C2=NOC(C(=O)Nc3c(C)n(C)n(-c4ccccc4)c3=O)C2)cc1Cl (stereo not given) | inactive | 
73 | Cc1cc(C)n(-c2ccc(C(=O)O)cc2[N+](=O)[O-])n1 | inactive | 
74 | CCOC(=O)N1CCN(CC(=O)Nc2cc(C)nn2-c2nc3ccccc3s2)CC1 | 15.8 µM (active) | 
75 | COc1cc(C(=S)NCc2ccccc2)cc(Br)c1O | 1.78 µM (active) | 
76 | CCN1C(=O)/C(=C2/Sc3ccccc3N2CCCS(=O)(=O)O)SC1=S | inactive | 
77 | N#Cc1ccc(OCc2nnc(-c3ccc([N+](=O)[O-])cc3)o2)cc1 | inactive | 
78 | CC(C(=O)O)n1cnc2sc3c(c2c1=O)CCCC3 (stereo not given) | inactive | 
79 | O=C(CCS(=O)(=O)Cc1ccccc1)Nc1ccc2c(c1)OCCO2 | inactive | 
80 | CC(C)CCN1CCN(Cc2cn[nH]c2C2CCCCC2)CC1CCO (stereo not given) | inactive | 
81 | COC(=O)/C(=C1\Oc2ccc(C(C)(C)C)cc2S1)C(F)(F)F | inactive | 
82 | COc1ccc(CC2(CO)CCN(Cc3cnn(C)c3)CC2)cc1 | inactive | 
83 | COc1ccc(OC)c(-n2nnnc2SCC(=O)Nc2cc(C)ccc2OC)c1 | inactive | 
84 | CCCC[C@@H]1C[C@H]1C(NC(=O)c1ccc(-c2ccccc2)cc1)c1ccc(-c2ccccc2)cc1 (stereo not given in full) | inactive | 
85 | O=C(NCCc1ccccn1)c1cc(-c2ccc(Cl)cc2)nc2ccccc12 | inactive | 
86 | Cc1occc1C(=O)N1CCCc2ccccc21 | 31.6 µM (active) | 
87 | CC1CCc2sc(C(=O)N/N=C/C3CCCCC3)cc2C1 (stereo not given) | 11.2 µM (active) | 
88 | COc1ccc2[nH]cc(CCNc3ncnc4ccc(-c5ccccc5CN(C)C)cc34)c2c1 | inactive | 

Row | Compound | Potency | activity, negative = inhibition
89 | CN(C)S(=O)(=O)Oc1ccccc1C(=O)Nc1ccccc1Cl | inactive | 
90 | O=C(Nc1ccccc1N1CCCCC1)c1cccc(F)c1 | inactive | 
91 | N#Cc1c(N)sc2c1CCN(C(=O)OCc1ccccc1)C2 | 10 µM (active) | 
92 | CCOC(=O)CC1=CC(=O)Nc2ccccc2N1 | inactive | 
93 | O=S(=O)(Cc1noc(-c2ccc(OC(F)(F)F)cc2)n1)c1ccc(F)cc1 | inactive | 
94 | CCN(CC)c1ccc2cc(C(N)=O)/c(=N\NC(=O)c3ccncc3)oc2c1 | inactive | 
95 | CN(C)/C=C1/C(=O)Nc2ccccc21 | inactive | 
96 | c1ccc(CSc2nnc(-c3ccco3)c(-c3ccco3)n2)cc1 | 2.82 µM (active) | 
97 | N#C/C(=C\c1ccc(O)c(O)c1)C(=O)NCc1ccccc1 | inactive | 
98 | Cc1noc(C)c1S(=O)(=O)Nc1ccc(C(=O)N2CCN(c3ccc(F)cc3)CC2)cc1 | inactive | 
99 | COc1ccc(OC)c(Cc2nnc(CCC(=O)NC3CCCC3)o2)c1 | inactive | 
100 | Oc1cc2c(cc1O)CN(C(=S)NCCc1ccc(Cl)cc1)CCC2 | 15.8 µM (active) and 20 µM (active) | 
101 | Cn1nc(C(F)(F)F)c2cc(C(=O)N3CCOCC3)sc21 | inactive | 
102 | C[C@H]1Cc2c(COc3ccccc3)nc3c(c2CO1)CN(C(=O)NCc1ccco1)CC3 |  | -1.72% [at 13.5 µM]
103 | COc1ccc(Cl)cc1NC(=O)CNc1ccccc1F | 31.6 µM (active) | 
104 | CCc1cc2c(SCC(=O)Nc3ncc(Cl)c(C)c3Cl)ncnc2s1 | inactive | 
105 | CN1CCN(C2=NCCO2)CC1 | inactive | 
106 | Cc1ccc(NC(=O)CC2C(=O)N(Cc3ccccc3)C(=S)N2NC(=O)c2cccc(F)c2)c(C)c1 (stereo not given) | inactive | 
107 | CCOC(=O)/C(=N\Nc1ccccc1Cl)N(C)C1CCS(=O)(=O)C1 (stereo not given) | inactive | 
108 | O=C(CCn1ccc([N+](=O)[O-])n1)Nc1nccs1 | inactive | 
109 | Cc1ccc(CCCOC(=O)C[N+]2(C)CCCCC2)cc1 | inactive | 
110 | O=C(CN1CCN(c2ccc(O)cc2)CC1)Nc1cc(S(=O)(=O)N2CCOCC2)ccc1Cl | 25.1 µM (active) | 
